High-throughput results from PubChem BioAssay.
KB-V1 cytotox – qHTS assay for MDR1-selective chemotherapeutics: Primary screen using the drug-selected MDR subline cells KB-V1. KB-V1 MDR cells viability, CellTiter-Glo, 72 h. Potency, µM (highest dose often 46.1 µM), most hits filed as cytotoxic. 400,000 compounds, 3.4% hits. AID 1347076, 2019; note: nearly all actives have a fitted effect of over 60% in size
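Cells of the MDR subline KB-V1 are plated, dosed with compound at multiple concentrations, and incubated 72 h at 37 degrees C; CellTiter-Glo is then added and luminescence read after 10 min.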
RGS4 inhibitor – Inhibitors of Regulator of G Protein Signaling (RGS) 4: qHTS. Transcreener GDP fluorescence polarization, RGS4-accelerated GTP hydrolysis. 390,000 compounds, 0.039% hits. Potency, µM (titrated, usually from 114 µM), usual class: inhibitors. AID 504845, 2011; note: nearly all actives have a fitted effect of over 75% in size
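MLSMR compounds (23 nl, pin-transferred) preincubated 10 min at room temperature with a 500nM (2x) first reagent, then RGS4 at 900nM (2x) plus Transcreener GDP mix added; fluorescence polarization (620/688 nm) read before and after 90 min at 30 °C.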
MCF10A rereplic – A quantitative high throughput screen for small molecules that induce DNA re-replication in MCF 10a normal breast cells. MCF 10A DNA re-replication, Hoechst nuclear intensity, 48 h. Potency, µM (series often up to 46.1 µM), most hits filed as activators. 350,000 compounds, 2.9% hits. AID 624296, 2012; note: nearly all actives have a fitted effect of over 50% in size
TSG101-PTAP inh – qHTS Assay for Iinhibitors of HIV-1 Budding by Blocking the Interaction of PTAP/TSG101; Fluorescence polarization, FITC-PTAP peptide / Tsg101 binding; Potency, µM (doses to about 115 µM), usual class: inhibitors; 340,000 tested, under 10 active; Tumor susceptibility gene 101 protein (Homo sapiens), Q99816; active = well fitted inhibition curve with a large enough effect in the main read-out, with a control signal flat, not every such curve was filed as active; inconclusive = small, poorly fitted or top-dose-only effect, or effect the other way, or a change in a side signal; inactive = no such curve, though single readings can be large or run the other way
Target sequence (Q99816 whole entry, looked up): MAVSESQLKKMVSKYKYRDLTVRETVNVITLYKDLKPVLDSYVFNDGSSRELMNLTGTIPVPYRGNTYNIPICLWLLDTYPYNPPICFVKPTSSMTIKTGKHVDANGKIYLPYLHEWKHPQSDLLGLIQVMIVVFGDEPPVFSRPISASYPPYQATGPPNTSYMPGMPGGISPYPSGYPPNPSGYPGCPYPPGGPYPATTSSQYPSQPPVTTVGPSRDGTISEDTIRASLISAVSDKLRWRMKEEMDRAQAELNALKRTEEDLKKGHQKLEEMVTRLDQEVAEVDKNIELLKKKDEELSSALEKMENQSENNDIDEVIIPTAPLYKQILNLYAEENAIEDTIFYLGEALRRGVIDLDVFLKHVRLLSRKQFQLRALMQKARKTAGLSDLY
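Fluorescence anisotropy tracks displacement of a FITC-tagged PTAP peptide (50 nM) from the Tsg101 binding domain (10 uM), following a 20 min room-temperature incubation at pH 7.5.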
SW480 rereplic – A quantitative high throughput screen for small molecules that induce DNA re-replication in SW480 colon adenocarcinoma cells; AID 624297, 2012; Potency, µM (highest dose often 46.1 µM), most hits filed as activators; 340,000 compounds, 1.8% hits; SW480 DNA re-replication, Hoechst DNA content imaging, 48 h; note: nearly all actives have a fitted effect of over 55% in size
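Treated cells incubate 48 hr (37 C, 5% CO2), are stained 40 min with Hoechst, and nuclear fluorescence is enumerated; a rise in nuclei with high DNA signal marks re-replication.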
KB-3-1 cytotox – qHTS assay for MDR1-selective chemotherapeutics: Primary screen using the parental adenocarcinoma cell KB-3-1; 400,000 compounds, 1.4% hits; Potency, µM (series often up to 46.1 µM), most hits filed as cytotoxic; KB-3-1 viability, CellTiter-Glo ATP luminescence, 72 h; AID 1347075, 2019; note: nearly all actives have a fitted effect of over 60% in size
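Cytotoxicity measured as CellTiter-Glo luminescence after 72 h at 37 C. Compound titrations were pinned onto drug-naive KB-3-1 parental adenocarcinoma cells grown in DMEM with 10% FBS, and normalized data fitted to concentration-response curves.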
Of the large screens only hits and unclear results are named; the others gave an inactive call; ! = a repeat was not active. Shown are actives, neighbours in structure and some others; about 6.6% of the full set was active somewhere. Unless noted, calls come from the whole dose curve; as a rule, active = well fitted curve in the direction sought with a large enough effect; inconclusive = small, poorly fitted or top-dose-only effect, or another doubt; inactive = no such curve, though single readings can be large; an effect the other way counts as inactive or inconclusive.

COc1ccc(NC(=O)CSc2nnc(-c3ccccc3C)n2C)cc1	KB-V1 cytotox 15µM
N#CC(=C(\N)Sc1ccccc1N)/C(C#N)=C(/N)Sc1ccccc1N	RGS4 inhibitor 9.5µM (no result: KB-V1 cytotox, MCF10A rereplic, TSG101-PTAP inh, SW480 rereplic, KB-3-1 cytotox)
COc1cc(NC(=O)CSc2nc(C)c(C)c(C)n2)c(C)cc1[N+](=O)[O-]	KB-V1 cytotox 14.6µM
CCN(CC)CCOC(=O)c1cccnc1	none (no result: KB-V1 cytotox, RGS4 inhibitor, TSG101-PTAP inh, KB-3-1 cytotox)
CN1c2ccccc2C(C)(C)C12C=Cc1cc(O)ccc1O2 (configuration not stated)	KB-V1 cytotox inconclusive
CCOC(=O)C(C)NC(=O)CCc1nnc2ccc(N3CCC(C)CC3)nn12 (configuration not stated)	MCF10A rereplic 25.9µM
COc1ccc(-c2ccc(OC)c(OC)c2OC)c(OC)c1OC	KB-V1 cytotox 23µM
Cc1cc(C)c2nc(NC(=O)c3ccc(OCC4CCCO4)cc3)sc2c1 (configuration not stated)	none
Cc1ccc(CNC(=O)CCn2nc(-c3ccc(Cl)cc3)ccc2=O)cc1	KB-V1 cytotox 23µM (no result: TSG101-PTAP inh)
COc1ccc(-c2n[nH]c3c2C(c2ccc(Cl)cc2Cl)NC3=O)cc1 (configuration not stated)	none (no result: MCF10A rereplic, TSG101-PTAP inh, SW480 rereplic)
COc1ccc(C2CC(=O)c3cnc(N4CCN(Cc5ccccc5)CC4)nc3C2)cc1 (configuration not stated)	none
C=CCCN(C(CC(C)C)C(=O)OC)S(=O)(=O)c1ccccc1Br (configuration not stated)	MCF10A rereplic inconclusive
CCN1CCN(Cc2ccc(NC(=O)c3ccc(C)c(NC(=O)C(=O)c4c[nH]c5ccccc45)c3)cc2C(F)(F)F)CC1	KB-V1 cytotox inconclusive, RGS4 inhibitor inconclusive, MCF10A rereplic 23µM, SW480 rereplic inconclusive, KB-3-1 cytotox inconclusive
C#CC[N+]1(CC#Cc2ccccc2)CCCC1	KB-3-1 cytotox inconclusive
Cc1noc(C)c1CSCC(=O)N1CCN(c2ccc(F)cc2)CC1	KB-V1 cytotox 2.91µM, KB-3-1 cytotox inconclusive
N#Cc1c(C(F)(F)F)cc(-c2cccs2)nc1SCC(=O)Nc1ccc(F)cc1	none (no result: MCF10A rereplic, TSG101-PTAP inh, SW480 rereplic)
COc1ccc(CNCc2c(C(=O)O)c(C)n(Cc3ccc(Cl)cc3)c2C)c(OC)c1	none (no result: MCF10A rereplic, TSG101-PTAP inh, SW480 rereplic)
CCn1c(=O)c(=O)[nH]c2cc(C(=O)N3CCN(Cc4ccc5c(c4)OCO5)CC3)ccc21	MCF10A rereplic 5.2µM
COc1ccccc1N1CCN(C(=S)Nc2cccc(C)c2)CC1	KB-V1 cytotox inconclusive, MCF10A rereplic 16µM, SW480 rereplic inconclusive, KB-3-1 cytotox inconclusive
O=C(O)CCn1cc(C2CC(c3ccccc3)=NN2c2ccccc2)c(-c2ccccc2)n1 (configuration not stated)	MCF10A rereplic 12µM, SW480 rereplic 23µM
O=C(O)COc1ccc(/C=N/NC(=O)c2ccc(-c3csc(Nc4ccc(Cl)cc4)n3)cc2)cc1	RGS4 inhibitor inconclusive, MCF10A rereplic 9.2µM
Cc1cccc(NC(=S)N2CCN(c3cc(C)ccc3C)CC2)c1	KB-V1 cytotox inconclusive
COc1ccc(CCNC(=O)C2CCCN(Cc3nc(-c4ccccc4C)oc3C)C2)cc1OC (configuration not stated)	KB-V1 cytotox 16µM
Cc1ccc(-n2c(-c3ccccc3)c[n+]3c2CCC3)cc1	KB-V1 cytotox inconclusive, KB-3-1 cytotox 3.7µM
O=C(Nc1ccn(Cc2c(F)c(F)cc(F)c2F)n1)c1ccc(COc2ccccc2Cl)cc1	MCF10A rereplic inconclusive
COc1ccc(N2CCN(C(=O)c3cccc(N4C(=O)C5CC=CC(C)C5C4=O)c3)CC2)cc1 (configuration not stated)	KB-V1 cytotox 18.4µM (no result: TSG101-PTAP inh)
N=c1c(S(=O)(=O)c2ccc(Br)cc2)cc2c(=O)n3ccccc3nc2n1Cc1ccco1	MCF10A rereplic inconclusive
CCOc1ccc(N(CC)S(=O)(=O)N2CCCC(C(=O)Nc3ccc(NC(C)=O)cc3)C2)cc1 (configuration not stated)	none (no result: MCF10A rereplic, TSG101-PTAP inh, SW480 rereplic)
COc1ccccc1C(CCN(Cc1cccs1)C(C)=O)c1ccco1 (configuration not stated)	RGS4 inhibitor inconclusive
